# FLuc inh: Photinus pyralis luciferase inhibition; P08659; purified P. pyralis luciferase, luminescence, biochemical; Potency, µM (top dose mostly 115 µM), most hits filed as inhibitors; actives 2.5% (n = 76,000); also: nearly all actives have a fitted effect of over 65% in size
# Target sequence (P08659 whole entry, looked up): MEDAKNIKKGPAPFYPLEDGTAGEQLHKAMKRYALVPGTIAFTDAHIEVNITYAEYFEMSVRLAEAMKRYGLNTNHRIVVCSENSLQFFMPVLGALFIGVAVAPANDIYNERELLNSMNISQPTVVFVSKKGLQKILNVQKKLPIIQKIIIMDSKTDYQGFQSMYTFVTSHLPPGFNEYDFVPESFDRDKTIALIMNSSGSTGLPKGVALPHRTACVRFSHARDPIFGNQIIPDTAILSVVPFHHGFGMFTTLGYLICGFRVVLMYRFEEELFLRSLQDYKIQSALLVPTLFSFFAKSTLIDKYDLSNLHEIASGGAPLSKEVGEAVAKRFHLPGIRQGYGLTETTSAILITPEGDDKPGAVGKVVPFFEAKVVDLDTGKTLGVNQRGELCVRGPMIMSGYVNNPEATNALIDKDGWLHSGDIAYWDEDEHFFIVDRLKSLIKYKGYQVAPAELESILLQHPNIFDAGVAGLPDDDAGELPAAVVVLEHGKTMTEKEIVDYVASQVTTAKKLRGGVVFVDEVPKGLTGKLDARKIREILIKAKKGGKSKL
#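 Luminescence read by CCD imager after adding enzyme (10nM final) to wells holding compound, titrated in qHTS. Substrates 10uM each D-luciferin and ATP; buffer 50mM Tris acetate pH 7.5, 10mM Mg acetate, Tween-20, BSA.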
# NIH3T3 tox: NIH 3T3 cell cytotoxicity; NIH 3T3 viability, CellTiter-Glo ATP luminescence, 48-72 h; Potency, µM (top dose mostly 96.7 µM), usual class: inhibitors; AID 1345082; actives 4.3% (n = 94,000); also: nearly all actives have a fitted effect of over 55% in size
#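 Cytotoxicity is measured as loss of cellular ATP: NIH 3T3 cells (400/well) are exposed to compound for 48 or 72 hr at 37 °C, then CellTiter-Glo luminescence is imaged after 10 min at room temperature.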
# hNpr1 antagonist: human Npr1 receptor antagonism. HEK293 hNpr1 GloSensor cGMP, ANP-stimulated luminescence. Potency, µM (highest dose often 46.3 µM), hits mostly inhibitors. actives 1.6% (n = 76,000); calls by dose curve; also: nearly all actives have a fitted effect of over 60% in size
#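 HEK293 cells stably expressing human Npr1 and cGMP GloSensor pGS-40F, loaded 2 h with 2% GloSensor reagent, given compound 30 min at room temperature. Luminescence read before and 20 min after 0.1 nM hNppA.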
# HEK cytotox: cytotoxic compounds in HEK 293 cells | actives 6.6% (n = 94,000) | HEK 293 viability, ATP luminescence (CellTiter-Glo), 48-72 h | Potency, µM (titrated, usually from 115 µM), hits mostly inhibitors; also: nearly all actives have a fitted effect of over 60% in size
#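 Luminescence from cellular ATP, measured with CellTiter-Glo, indicates HEK 293 viability. Cells plated at 250 cells/well are treated with compound for 48 or 72 hr at 37 degree Celsius before reagent addition.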
# Hits are given with their value; - = inactive; ? = inconclusive; . = no result given; ! = not confirmed by another sample. Only some compounds are listed: those with a hit (about 11% of all), similar ones and a draw of the others. Unless noted, calls follow the shape of the dose curve; as a rule, active = well fitted curve in the direction sought with a large enough effect; inconclusive = small, poorly fitted or top-dose-only effect, or another doubt; inactive = no such curve, though single readings can be large; an effect the other way counts as inactive or inconclusive.
SMILES,FLuc inh,NIH3T3 tox,hNpr1 antagonist,HEK cytotox
Cc1nn(C)c(C)c1CN(Cc1ccc2c(C)cc(=O)oc2c1)C1CC1,-,?,?,?
COc1ccc(-c2c(C(=O)NCCCc3ccccc3)nc3sccn23)cc1,.,35.5µM,.,?
COc1cccc(C(=O)N2CCOc3ccc(CN4CCc5ccccc5C4)cc3C2)c1,-,?,-,45µM
CC1CCC2(CC1)NC(=O)N(CC(=O)Nc1cccc(C(F)(F)F)c1)C2=O (centres undefined),-,?,-,25µM
Cc1ccccc1-c1nccn2c(C3CN(Cc4ccccc4O)C3)ncc12,-,100µM,-,89µM
Cc1ccc(NC(=O)COc2cccc(-c3nnc4n3CCCC4)c2)cc1,-,-,-,-
O=C(N[C@@H]1CCC[C@@H]1C(=O)NC1CCCCCC1)c1ccncc1,-,-,-,-
O=C(Nc1nc2c(s1)CCC2)C1CC(=O)N(c2n[nH]c3cc(Br)ccc23)C1 (centres undefined),-,18µM,-,?
Cc1cc(C)cc(NC(=O)N2CCCC(c3noc(COc4ccccc4F)n3)C2)c1 (centres undefined),-,?,-,?
CNC(=O)[C@@H]1CN(Cc2cccc(OC(F)(F)F)c2)C[C@H]1CO,-,-,-,-
CCOC(=O)N1CCC(Oc2cnc3c(ccn3-c3cncnc3)c2)CC1,-,10µM,-,-
COCc1ccc2c(c1)c(OC(C)(C)C(=O)NCCCN1CCCC1=O)nn2CCC(C)C,-,31.6µM,-,-
COc1ccccc1-c1cccc(C(=O)N2CCN(C(=O)c3ccc(Cl)cc3)CC2)c1,.,32µM,.,?
COc1ccc(C(=O)N2CCN(c3nccc(Nc4ccccc4OC)n3)CC2)cc1,.,?,.,40µM
O=C1CC2(CCN(Cc3ccc(F)cc3)CC2)Oc2ccccc2N1c1ccccc1,-,?,-,50.1µM
CN1CCCC2(CCN(C(=O)CCCOc3ccccc3)C2)C1=O (centres undefined),28µM,-,-,-
COc1ccc(NC(=O)CCC2CCCN(C(=O)CC3=CCCCC3)C2)cc1Cl (centres undefined),?,-,?,?
CCc1cc(=O)n(CC(=O)N2CCN(c3ccc(F)cc3)CC2)c(N2CCOCC2)n1,-,?,-,25µM
Cc1ccc(C2Cn3nnc(-c4noc(CNC(=O)c5ccccc5)n4)c3CO2)cc1 (centres undefined),-,-,-,-
O=C(NC1CCCc2c1[nH]c1ccc(F)cc21)c1n[nH]c2c1CCC2 (centres undefined),-,35.5µM,-,35.5µM
CC(Oc1ccccc1)C(=O)N1CC(Oc2cccc(-c3nc(-c4ccccc4)no3)c2)C1 (centres undefined),?,28µM,-,32µM
O=C(NCc1ccccc1Cn1cccn1)c1ccc2cccc(F)c2n1,-,?,-,?
CCN1CC(C(=O)NCc2noc(Cc3ccccc3)n2)CCC1=O (centres undefined),-,-,-,-
Cc1ccc(C(=O)N2CCC3(CC2)N(c2ccccc2)C(=O)CS3(=O)=O)c(C)c1,-,-,-,-
O=C1NCc2ccccc2CC12CCCN2Cc1cc(F)ccc1F (centres undefined),.,?,.,35.5µM
SMILES,FLuc inh,NIH3T3 tox,hNpr1 antagonist,HEK cytotox
O=C(NCCc1ccccc1)N1CCC(c2noc(COc3ccc(F)cc3)n2)C1 (centres undefined),.,?,.,44.7µM
Cc1noc2c(N3CCOCC3)cc(-c3ccsc3)nc12,-,28µM,-,?
CN(c1ccccc1)c1cc(=O)c2ccnc(NCC3CCOCC3)c2o1,-,8.91µM,-,?
CC1CCCN1c1ccc(C(=O)N2CCC(Oc3cccnc3)CC2)cn1 (centres undefined),-,?,-,-
C=CCO[C@@H]1CCN2C(=O)c3cc(-c4cc(Cl)ccc4OC)ccc3NC(=O)[C@H]12,-,100µM,-,63µM
O=C(c1ccoc1)N1CCC(n2cc(-c3nc(-c4ccccc4)no3)nn2)CC1,?,?,-,?
CC1=C[C@@H](CNC(=O)C2CC2)[C@H](C(C)C)C[C@H]1Cc1nc2ncccc2[nH]1,-,?,-,?
COc1cc(OC)cc(C(=O)N2CCCC(c3noc(COc4ccccc4)n3)C2)c1 (centres undefined),-,?,-,?
O=C(Nc1ccc(F)cc1F)C1(CCO)CCN(c2ncccn2)C1 (centres undefined),-,-,-,?
Cc1ccc(CNC(=O)c2ccc(-c3ccc(N4CCCCC4)nc3)cc2)o1,14µM,-,-,?
CC(C)C[C@@H]1N[C@H](C(=O)NC2CCCC2)Cc2c[nH]c3cccc1c23,-,50µM,-,32µM
CN(C)C(=O)N1CCN(c2ccc3nnc(-c4ccccc4)n3n2)CC1,.,?,.,-
O=C(Cc1ccccc1)N1C[C@@H](CO)[C@@H]2Oc3ccc(Cl)cc3[C@@H]21,.,?,.,79µM
Cc1nn(-c2ccccc2)c2c1C(C(C)C)N(C1CCN(C(=O)c3ccc(C(F)(F)F)cc3)C1)C2=O (centres undefined),.,16µM,.,?
CN1CCN(C(=O)c2cc3n(n2)CC(c2ccc(Br)cc2)OC3)CC1 (centres undefined),-,?,-,39.8µM
CCCCn1c(=O)c(C(=O)NCC2CCCCC2)nc2cccnc21,.,?,.,35.5µM
Cc1nc(CCNC(=O)c2ccc(C(F)(F)F)cc2)no1,-,-,-,-
COc1ccccc1-c1cc(C(=O)NCc2cccnc2)nc2c1cnn2C,.,-,.,-
O=C1CC2(CCN(C(=O)C3CCCN3C(=O)c3ccc(F)cc3)CC2)Oc2ccccc2N1 (centres undefined),.,-,.,-
CCN1C(=O)CCC2(C(=O)NCC3CC3)CCCC=C12 (centres undefined),-,-,-,-
O=C(Cc1ccsc1)Nc1cnc(-c2ccccc2)nc1,5µM,?,?,?
Cc1ccc(-c2ccc(C(=O)NCCCn3ccnc3C(C)C)cn2)cc1C,?,?,-,40µM
Cc1ccc(-c2cc3c(ccn3C(C)C)c(C(=O)NCc3c(C)cc(C)[nH]c3=O)n2)cn1,?,79.4µM,-,?
O=C(c1ccccc1)N1CCC(n2cc(-c3nc(-c4ccccc4)no3)nn2)C1 (centres undefined),?,?,13µM,?
COCCNC(=O)c1ccc(-c2ccc(OC)nn2)cc1,.,-,.,?
SMILES,FLuc inh,NIH3T3 tox,hNpr1 antagonist,HEK cytotox
Cn1cc(-c2cc(C3=CCOCC3)c3cncn3c2)cn1,-,?,-,-
O=C1NC[C@@H](CCC(=O)N2CCc3ccccc32)N2C[C@@H](NS(=O)(=O)c3ccc(F)cc3)C[C@@H]12,-,-,-,-
Cc1ccc2c(n1)N(C)[C@H](CO)CCN(Cc1ccc(C(C)C)cc1)C2,-,?,-,63.1µM
COc1ccccc1CNC[C@H]1O[C@H](Cc2cc(CN(C)Cc3ccccc3)on2)CC[C@@H]1O,-,-,-,?
COc1cccc(C(=O)N2CCC(n3cc(-c4nc(-c5ccccc5)no4)nn3)C2)c1 (centres undefined),?,?,11µM,?
Cc1ccc([S+](=O)([O-])NC2CCCN(CCn3nc4n(c3=O)CCCC4)C2)cc1 (centres undefined),.,-,.,-

# Screening results deposited in PubChem by National Center for Advancing Translational Sciences (NCATS).
